# Assay results from PubChem BioAssay (Tox21).
# Inconclusive results are not listed. A call without a number means that no potency is given here. The source holds several records for some structures; these can differ, active in one and inactive in another. The source made the active and inactive calls. Calls come from the whole dose curve; as a rule, active = well fitted cell-killing curve with a large enough effect in the repeat runs; inconclusive = weak or mixed curves, or effect the other way; inactive = flat fitted curve, though single readings scatter.
# Test: qHTS assay to identify small molecule agonists of the androgen receptor (AR) signaling pathway in the presence of an antagonist - cell viability counter screen (AID 1259379); note: nearly all actives have a fitted effect of over 25% in size
# Conditions: MDA-kb2 viability, CellTiter-Fluor, 16 h; series mostly up to 92.4 µM
# Text: National Center for Advancing Translational Sciences [NCATS]
# NIH Chemical Genomics Center [NCGC]
# U.S. Environmental Protection Agency [EPA]
# National Institutes of Environmental Health Sciences [NIEHS]
# National Toxicology Program [NTP]
# U.S. Food and Drug Administration [FDA]
# Androgen receptor (AR) is an important member of nuclear receptor family. Its signaling plays a critical role in AR-dependent prostate cancer and other androgen related diseases. Considerable attention has been given in the past decades to develop methods to study and screen for the environmental chemicals that have the potential to interfere with metabolic homeostasis, reproduction, developmental and behavioral functions. Therefore AR binding assay for screening against androgen agonists and antagonists can be used to identify potential endocrine disruptors.
# MDA-kb2 cells (from ATCC, deposited by Wilson et al.) are human breast carcinoma cells that were stably transfected with a luciferase reporter gene under control of the MMTV promoter that contains response elements for both androgen receptor (AR) and glucocorticoid receptor (GR). This particular screening for measuring luciferase reporter gene activity using MDA-kb2 cells against Tox21 10K library compounds is a confirmation study on agonist mode screening in the presence of AR-antagonist compound (Nilutamide) at 3.0uM final concentration. The cytotoxicity of the compounds was tested in parallel by measuring the cell viability using CellTiter-Fluor assay system (Promega, Madison, WI) in the same wells.
# Tox21 Assay Protocol Summary:
# MDA-kb2 cells (cells cultured without CO2) were dispensed at 3,000 cells/well in 4uL of culture medium into white wall/solid-bottom 1536-well plates (Corning Life Sciences, Corning, NY) using a Multidrop Combi (Thermo Fisher Scientific Inc., Waltham, MA) dispenser. The assay plates were incubated at 37C and 0% CO2 for 5hr. One uL of 3.0uM (final concentration) Nilutamide or assay buffer was added using two separate tips of Flying Reagent Dispenser (FRD, Aurora Discovery, San Diego, CA). Then 23nL of compounds dissolved in DMSO at 15 concentrations and positive controls were transferred to the assay plates using a Pintool station (Wako, San Diego, CA). The assay plates were incubated at 37C and 0% CO2 for 16 hr. After 15hr incubation at 37C, 1uL/well CellTiter-Fluor reagent (Promega Corporation) was added to each well of the assay plates using FRD. After 1hr incubation at 37C and 0% CO2, the fluorescence signal was measured using a ViewLux plate reader (PerkinElmer, Shelton, CT).
# Potency is the fitted concentration of half-maximal effect.
row,Structure (SMILES),Potency
1,OC[C@H]1O[C@@H]2O[C@H]3[C@H](O)[C@@H](O)[C@@H](O[C@H]4[C@H](O)[C@@H](O)[C@@H](O[C@H]5[C@H](O)[C@@H](O)[C@@H](O[C@H]6[C@H](O)[C@@H](O)[C@@H](O[C@H]7[C@H](O)[C@@H](O)[C@@H](O[C@H]1[C@H](O)[C@H]2O)O[C@@H]7CO)O[C@@H]6CO)O[C@@H]5CO)O[C@@H]4CO)O[C@@H]3CO,inactive
2,Oc1ccc(C(c2ccc(O)cc2)C(Cl)(Cl)Cl)cc1,inactive
3,CCCCCC=O,inactive
4,Nc1ccc(N)c(Cl)c1,inactive
5,CCCCCCC(C)O (stereo not given),inactive
6,CN(C)CCCN1c2ccccc2Sc2ccc(Cl)cc21,61.1 µM (active)
7,C[C@]12C=CC(=O)C=C1CC[C@H]1[C@@H]3C[C@@H](O)[C@](O)(C(=O)CO)[C@@]3(C)C[C@H](O)[C@@]12F,inactive
8,O=Cc1ccccc1C=O,inactive
9,CCC(=O)O[C@H]1[C@H](O[C@@H]2[C@@H](C)[C@H](O[C@H]3C[C@@](C)(OC)[C@@H](O)[C@H](C)O3)[C@@H](C)C(=O)O[C@H](CC)[C@@](C)(O)[C@H](O)[C@@H](C)C(=O)[C@H](C)C[C@@]2(C)O)O[C@H](C)C[C@@H]1N(C)C,inactive
10,Cc1ccc(N)c([N+](=O)[O-])c1,inactive
11,CN(Cc1cnc2nc(N)nc(N)c2n1)c1ccc(C(=O)N[C@@H](CCC(=O)O)C(=O)O)cc1,inactive
12,CN1CCOCC1,inactive
13,c1ccc2cc3ccccc3cc2c1,inactive
14,O=C(O)c1ccc(O)cc1,inactive
15,CCCCCCOCCOCCO,inactive
16,Nc1cc(Cl)c(N)c(Cl)c1,inactive
17,CCCCCCCCCCC(CO)CCCCCCCC (stereo not given),inactive
18,CC/C(=C(/CC)c1ccc(O)cc1)c1ccc(O)cc1,60.6 µM (active) and inactive
19,CC(=O)[C@@]1(O)CC[C@H]2[C@@H]3C[C@H](C)C4=CC(=O)C=C[C@]4(C)[C@@]3(F)[C@@H](O)C[C@@]21C,inactive
20,O=[Se](O)O,8.64 µM (active)

row,Structure (SMILES),Potency
1,O=C1OC2(c3ccccc31)c1cc(I)c(O)c(I)c1Oc1c2cc(I)c(O)c1I,10.6 µM (active) [middle of 4 runs]
2,C=CCNCC=C,inactive
3,COC(=O)CC(=O)OC,inactive
4,NCCS(=O)(=O)O,25.3 µM (active) and inactive
5,Oc1c(Cl)ccc(Cl)c1Cl,inactive
6,O=C(O)CCCCCCCCCCCC(=O)O,inactive
7,Nc1ccc2c(O)cc(S(=O)(=O)O)cc2c1,inactive
8,COc1ccc2nc(N)sc2c1,inactive
9,CN(C)C,inactive
10,CC(=O)Nc1ccc2c(c1)Cc1cc(NC(C)=O)ccc1-2,inactive
11,CC1(C)NC(=O)N(c2ccc([N+](=O)[O-])c(C(F)(F)F)c2)C1=O,inactive
12,Nc1cc([N+](=O)[O-])ccc1C(=O)O,inactive
13,CC(=O)OC(C)C,inactive
14,CC[C@]12CCCN3CCc4c(n(c5ccccc45)[C@@](O)(C(=O)OC)C1)[C@@H]32,inactive
15,CCCCCCCC/C=C\CCCCCCCC(=O)O,inactive
16,COCCOCCOCCO,inactive
17,C=C[C@@]1(C)CC(=O)[C@]2(O)[C@@]3(C)[C@@H](O)CCC(C)(C)[C@@H]3[C@H](O)[C@H](OC(C)=O)[C@@]2(C)O1,48.6 µM (active)
18,FC(F)(F)C(Cl)Br (stereo not given),inactive
19,C=CC(C)(O)CCC=C(C)C (stereo not given),inactive
20,CCC/C=C/C=O,inactive
